# Results from paper PMC7826789 (International Journal of Molecular Sciences, 2021).
# How the values were obtained:
# [1] = system: PIM1
# [2] = system: PIM2
# [3] = system: PIM3
# [4] = system: PIP4K2C
# [5] = system: PIP5K1C
# [6] = system: PIP5K2C
# [7] = system: PLK1
# [8] = system: PLK2
# [9] = system: PLK3
smiles,measurement,setting,value
CCn1c(-c2nonc2N)nc2cncc(C(=O)N3CC[C@H](N)C3)c21.Cl [SB-772077-B],Kinases covered,[1],PIM1
O=C1Nc2ccc(I)cc2C1=Cc1cc(Br)c(O)c(Br)c1 [GW305074X],Kinases covered,[2],PIM2
NCC1CNC(=O)c2cc3ccc(C(=O)Nc4cccnc4)cc3n2C1 (centres unmarked) [BI00614644],Kinases covered,[3],PIM3
O=C(c1ccc(-c2cc(-c3c[nH]nc3-c3ccccn3)ccn2)cc1)N1CCCC1 [GW792479],Kinases covered,[4],PIP4K2C
Nc1nccc(-c2c(-c3ccc(F)cc3)ncn2C2CCN(Cc3ccccc3)CC2)n1 [SB-219980],Kinases covered,[4],PIP4K2C
CCCc1cc(N2CCCN(C)CC2)nc2sc3c(N)ncnc3c12 [BI00604564],Kinases covered,[5],PIP5K1C
CC(C)N1CC(=O)N(C)c2cnc(Nc3cccc(S(=O)(=O)CCN4CCOCC4)c3)nc21 [BI00009348],Kinases covered,[5],PIP5K1C
same,Kinases covered,[6],PIP5K2C
Cc1cc(NC(=O)c2cccc(NC(=O)/C=C/CN(C)C)c2)ccc1Nc1nccc(-c2cccnc2)n1 [JNK-IN-7],Kinases covered,[6],PIP5K2C
C[C@@H](Oc1cc(-n2cnc3ccc(CN4CCN(C)CC4)cc32)sc1C(N)=O)c1ccccc1C(F)(F)F [GSK461364],Kinases covered,[7],PLK1
COc1cc2ncn(-c3cc(OCC4CCCO4)c(C(N)=O)s3)c2cc1OC (centres unmarked) [GSK204607],Kinases covered,[7],PLK1
same,Kinases covered,[8],PLK2
same,Kinases covered,[9],PLK3
COc1cc2ncn(-c3cc(OCc4ccncc4)c(C(N)=O)s3)c2cc1OC [GSK336313],Kinases covered,[8],PLK2
